Where two headings read alike, the source gives them in different places.

Parameters in all cases: species or system human, MV4-11 + K-562 + COLO205 + SK-N-BE2 + OVCAR-8
In one experiment the test system is ACVR1B. Particulars: read-out: apparent Kd, n = 1.
Another experiment concerns AXL. Particulars: read-out: apparent Kd, n = 1.
Another experiment relates to FYN. The following applies: read-out: apparent Kd, n = 1.
Another experiment concerns LYN. Particulars: read-out: apparent Kd, n = 1.
The next experiment deals with TTK. Particulars: read-out: apparent Kd, n = 1.
A further experiment concerns ULK1. The following applies: read-out: apparent Kd, n = 1.
Another experiment relates to PIK3CG. Particulars: read-out: apparent Kd, n = 1.
The test system of a further experiment is CDC42BPG. The following applies: read-out: apparent Kd, compound concentrations: 100 nM and 1000 nM (sheet 'Samples'), n = 1.
The test system of a further experiment is PDGFRB. Particulars: read-out: apparent Kd; compound concentrations: 100 nM and 1000 nM (sheet 'Samples'), CATDS: 3.4568718881872497E-2; n = 1.
The next experiment concerns CDC42BPA. The following applies: read-out: apparent Kd, compound concentrations: 100 nM and 1000 nM (sheet 'Samples'), n = 1.
Another experiment has as its system CDK9. Particulars: read-out: apparent Kd; compound concentrations: 100 nM and 1000 nM (sheet 'Samples'), CATDS: 4.5836362442514197E-3; n = 1.
In another experiment the test system is CSK. The following applies: read-out: apparent Kd, n = 1.
The next experiment concerns EPHA1. The following applies: read-out: apparent Kd, n = 1.
A further experiment has as its system EPHB3. The following applies: read-out: apparent Kd, n = 1.
In another experiment the test system is MTOR. Particulars: read-out: apparent Kd, n = 1.
In the next experiment the test system is PRKG1. The following applies: read-out: apparent Kd, compound concentrations: 100 nM and 1000 nM (sheet 'Samples'), n = 1.
Another experiment relates to ROCK1. Particulars: read-out: apparent Kd, compound concentrations: 100 nM and 1000 nM (sheet 'Samples'), n = 1.
The next experiment relates to RIPK2. The following applies: read-out: apparent Kd, n = 1.
The test system of the next experiment is TGFBR2. Particulars: read-out: apparent Kd, n = 1.
[1] abbreviates: compound concentrations:100 nM and 1000 nM (sheet 'Samples').

`CNC(=O)c1ccccc1Nc1nc(Nc2ccc(N3CCOCC3)cc2)ncc1Cl.Cl` [GSK1576028A]: the potency estimated from few doses in the experiment with ACVR1B (setting [1]) is 243 nM; with AXL (setting [1]) it was 732 nM; in the experiment on FYN (setting [1]) it was 369 nM; in the experiment with LYN (setting [1]), 1010 nM; with TTK (setting [1]), 2100 nM; with ULK1 (setting [1]) it was 1420 nM.

Take `CONC1=NC(=O)/C(=C/c2ccc3ncccc3c2)S1` [RO4613269-000]: the potency estimated from few doses with PIK3CG (compound concentrations: 100 nM and 1000 nM (sheet 'Samples'), CATDS: 0.172527207279461) is 606 nM.

`CCn1c(-c2nonc2N)nc2c(-c3ccccc3)ncc(OCCCN)c21.CCn1c(-c2nonc2N)nc2c(-c3ccccc3)ncc(OCCCN)c21.O=C(O)C(F)(F)F.O=C(O)C(F)(F)F` [GSK260205A]: the potency estimated from few doses in the experiment with ACVR1B (compound concentrations: 100 nM and 1000 nM (sheet 'Samples'), CATDS: 3.5352360337843801E-2) was 755 nM; with CDC42BPG (CATDS: 6.3279699360334701E-2), 187 nM; in the experiment with PDGFRB, 808 nM.

Regarding `Cn1ncc2c(N)ncnc21` [SKF-18267], the potency estimated from few doses in the experiment on ACVR1B (compound concentrations: 100 nM and 1000 nM (sheet 'Samples'), CATDS: 5.9618595467290699E-3) is 587 nM; in the experiment on AXL (compound concentrations: 100 nM and 1000 nM (sheet 'Samples'), CATDS: 4.1647880989247304E-3) it was 1210 nM; in the experiment with CDC42BPA (CATDS: 3.9597453798327397E-3) it was 1370 nM; with CDC42BPG (CATDS: 5.4078712502347798E-3), 700 nM; in the experiment with CDK9 it was 974 nM; in the experiment with CSK (compound concentrations: 100 nM and 1000 nM (sheet 'Samples'), CATDS: 4.6419413759929496E-3), 948 nM. Besides, the potency estimated from few doses was 506 nM with EPHA1 (compound concentrations: 100 nM and 1000 nM (sheet 'Samples'), CATDS: 6.5055673029188101E-3); 2290 nM in the experiment with EPHB3 (compound concentrations: 100 nM and 1000 nM (sheet 'Samples'), CATDS: 3.3263666790724102E-3); 440 nM with FYN (compound concentrations: 100 nM and 1000 nM (sheet 'Samples'), CATDS: 7.0897882723323898E-3); 586 nM with LYN (compound concentrations: 100 nM and 1000 nM (sheet 'Samples'), CATDS: 5.9641678427723097E-3); 192 nM in the experiment on MTOR (compound concentrations: 100 nM and 1000 nM (sheet 'Samples'), CATDS: 1.26439105920185E-2); 280 nM in the experiment with PIK3CG (compound concentrations: 100 nM and 1000 nM (sheet 'Samples'), CATDS: 9.5970287600273298E-3). Moreover, the potency estimated from few doses in the experiment on PRKG1 (CATDS: 4.7487342618258797E-3) was 904 nM; in the experiment on ROCK1 (CATDS: 4.4818399275614899E-3) it was 1020 nM; in the experiment on TTK (compound concentrations: 100 nM and 1000 nM (sheet 'Samples'), CATDS: 3.8760622756019202E-3), 1450 nM; in the experiment on ULK1 (compound concentrations: 100 nM and 1000 nM (sheet 'Samples'), CATDS: 3.78452040785661E-3) it was 1550 nM.

As to `Fc1ccc(-c2c(-c3ccncc3)[nH]c3cccnc23)cc1` [RO1153853-000], the potency estimated from few doses in the experiment on ACVR1B (compound concentrations: 100 nM and 1000 nM (sheet 'Samples'), CATDS: 6.54692284622726E-2) was 700 nM; with RIPK2 (compound concentrations: 100 nM and 1000 nM (sheet 'Samples'), CATDS: 7.5197956220231496E-2), 498 nM.

Take `O=C1NC(=O)C(N2CCc3ccccc32)=C1c1ccccc1Cl` [SB-373598]: the potency estimated from few doses is 775 nM with AXL (setting [1]); 273 nM in the experiment on CSK (setting [1]); 207 nM in the experiment on EPHA1 (setting [1]); 549 nM in the experiment on EPHB3 (setting [1]); 250 nM in the experiment with FYN (setting [1]); 210 nM with LYN (setting [1]). The potency estimated from few doses in the experiment on MTOR (setting [1]) was 461 nM; in the experiment with PIK3CG (setting [1]) it was 1110 nM; in the experiment with RIPK2 (setting [1]), 273 nM; in the experiment on ULK1 (setting [1]), 305 nM.

Turning to `Cl.NCc1ccc(-c2nc(-c3ccc(Cl)c(O)c3)c(-c3ccncc3)[nH]2)cc1` [SB-476429-A], the potency estimated from few doses in the experiment with RIPK2 (setting [1]) was 22.7 nM; in the experiment with TGFBR2 (setting [1]), 1200 nM.

As to `CCOC(=O)N1CCC(n2cnc(-c3ccc(F)cc3)c2-c2ccnc(N)n2)CC1` [SB-219952], the potency estimated from few doses in the experiment on AXL (compound concentrations: 100 nM and 1000 nM (sheet 'Samples'), CATDS: 1.0061198930866599E-2) is 853 nM; in the experiment on CSK (compound concentrations: 100 nM and 1000 nM (sheet 'Samples'), CATDS: 1.06273677269496E-2), 745 nM; in the experiment with EPHA1 (compound concentrations: 100 nM and 1000 nM (sheet 'Samples'), CATDS: 1.16401500305403E-2), 603 nM; with EPHB3 (compound concentrations: 100 nM and 1000 nM (sheet 'Samples'), CATDS: 9.5797280308489805E-3), 971 nM; in the experiment with RIPK2 (compound concentrations: 100 nM and 1000 nM (sheet 'Samples'), CATDS: 1.44232329790909E-2) it was 387 nM; with ULK1 (compound concentrations: 100 nM and 1000 nM (sheet 'Samples'), CATDS: 8.7591953148760202E-3), 1260 nM.

As for `O=C1N=C(NCCc2ccc(Cl)cc2)S/C1=C\c1ccc2ncccc2c1` [RO4498479-000], the potency estimated from few doses with AXL (compound concentrations: 100 nM and 1000 nM (sheet 'Samples'), CATDS: 1.04698651204191E-2) is 500 nM; with CSK (compound concentrations: 100 nM and 1000 nM (sheet 'Samples'), CATDS: 1.24616497834408E-2) it was 349 nM; with EPHA1 (compound concentrations: 100 nM and 1000 nM (sheet 'Samples'), CATDS: 1.45728088711572E-2) it was 262 nM; with EPHB3 (compound concentrations: 100 nM and 1000 nM (sheet 'Samples'), CATDS: 7.7760925850710602E-3), 1110 nM; in the experiment with FYN (compound concentrations: 100 nM and 1000 nM (sheet 'Samples'), CATDS: 1.0262385049400099E-2) it was 523 nM; with LYN (compound concentrations: 100 nM and 1000 nM (sheet 'Samples'), CATDS: 9.5944426584782493E-3), 613 nM. Moreover, the potency estimated from few doses in the experiment with PIK3CG (compound concentrations: 100 nM and 1000 nM (sheet 'Samples'), CATDS: 8.5012457956318496E-3) is 843 nM; with RIPK2 (compound concentrations: 100 nM and 1000 nM (sheet 'Samples'), CATDS: 1.0901360132345101E-2) it was 458 nM; in the experiment with ULK1 (compound concentrations: 100 nM and 1000 nM (sheet 'Samples'), CATDS: 1.00048929217101E-2) it was 555 nM.

Turning to `Cl.ON=C1CCc2cc(-c3nc(C4CCNCC4)[nH]c3-c3ccncc3)ccc21` [SB-614067-R], the potency estimated from few doses was 846 nM with ACVR1B (setting [1]) and 320 nM in the experiment on RIPK2 (setting [1]).

For the molecule `O=C1NC(=O)/C(=C/c2ccc3ncccc3c2)S1` [RO4603632-000], the potency estimated from few doses in the experiment on PIK3CG (compound concentrations: 100 nM and 1000 nM (sheet 'Samples'), CATDS: 0.208226533332634) was 948 nM.

On to `Cc1ccc(Nc2ccnc(Nc3ccc4c(c3)CS(=O)(=O)C4)n2)cc1O.Cl` [GW579362A], for which the potency estimated from few doses is 261 nM in the experiment on RIPK2 (compound concentrations: 100 nM and 1000 nM (sheet 'Samples'), CATDS: 5.8804795040806997E-2); 13.2 nM with TGFBR2 (compound concentrations: 100 nM and 1000 nM (sheet 'Samples'), CATDS: 0.33092190258733201).

For `CN(c1ccc(NC(=O)Nc2cccc(Cl)c2)cc1)c1ccnc(N)n1.Cl` [GW830707A], the potency estimated from few doses is 1270 nM with CDC42BPA (CATDS: 1.08451954536147E-2); 40.9 nM in the experiment on CDC42BPG (CATDS: 2.2022337119778398E-2); 22.6 nM in the experiment on MTOR (compound concentrations: 100 nM and 1000 nM (sheet 'Samples'), CATDS: 2.8595787466671799E-2); 3.28 nM in the experiment with PRKG1 (CATDS: 9.7555331639362503E-2); 14.2 nM in the experiment on ROCK1 (CATDS: 3.6596827517009503E-2).

Values taken from publication PMC11062922 (Nature Chemical Biology, 2023).
